From PubChem BioAssay (EPA / NIEHS)
Active and inactive are the calls of the source. The calls were made as follows: active = hit-call score of the fitted dose curve at least 0.9, where 1 is the maximum; inactive = score below 0.9.

Legend:
Settings in all cases: mRNA level, 48 h; actives raise or lower the signal
[1] = read-out: Fatty Acid-Binding Protein 1 (FABP1), FABP1 (gene 2168); experiment: LTEA_HepaRG_FABP1: Life Technologies and Expression Analysis (LTEA) Assay for Fatty Acid-Binding Protein 1 (FABP1) using HepaRG (AID 2283494)
How it was run: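 Differentiated human HepaRG cells were exposed in duplicate for 48 h in serum-free induction medium to 8-point half-log concentration series topping at 100 uM in 0.5% DMSO. FABP1 mRNA measured by TaqMan qRT-PCR, normalized to ACTB/GAPDH/POLR2A; bidirectional fit versus DMSO.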

[2] = read-out: Cytochrome P450 4A22 (Homo sapiens) (UniProt Q5TCH4); experiment: LTEA_HepaRG_CYP4A22: Life Technologies and Expression Analysis (LTEA) Assay for Cytochrome P450 4A22 (CYP4A22) using HepaRG (AID 2283495)
How it was run: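 Gene expression measured by qRT-PCR against three housekeeping genes (ACTB, GAPDH, POLR2A), with gain or loss fitted relative to 0.5% DMSO vehicle. HepaRG cultures received 48 h chemical treatment, top concentration 100 uM, half-log steps, duplicate wells.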

[3] = read-out: Cytochrome P450 7A1 (Homo sapiens) (UniProt P22680); experiment: LTEA_HepaRG_CYP7A1: Life Technologies and Expression Analysis (LTEA) Assay for Cytochrome P450 7A1 (CYP7A1) using HepaRG (AID 2283496)
How it was run: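 Gene expression endpoint in human HepaRG liver cells treated for 48 h with test chemicals (up to 100 uM, 0.5% DMSO). Values come from bidirectional concentration-response fitting versus DMSO.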

[4] = read-out: Glutathione S-Transferase (GSTA2), GSTA2 (gene 2939); experiment: LTEA_HepaRG_GSTA2: Life Technologies and Expression Analysis (LTEA) Assay for Glutathione S-Transferase (GSTA2) using HepaRG (AID 2283497)
How it was run: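 Human HepaRG cells, plated 48 h, then exposed in serum-free induction medium for 48 h to eight half-log concentrations up to 100 uM in 0.5% DMSO, duplicate. GSTA2 mRNA by qRT-PCR, normalized to ACTB/GAPDH/POLR2A; bidirectional fit versus DMSO.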

[5] = read-out: Glutamate-cysteine ligase catalytic (GCLC), GCLC (gene 2729); experiment: LTEA_HepaRG_GCLC: Life Technologies and Expression Analysis (LTEA) Assay for Glutamate-cysteine ligase catalytic (GCLC) using HepaRG (AID 2283498)
How it was run: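 Differentiated human HepaRG cells, plated 48 h then switched to serum-free induction medium, were exposed in duplicate for 48 h to 8 half-log concentrations topping at 100 uM in 0.5% DMSO. GCLC mRNA was quantified by qRT-PCR against ACTB, GAPDH and POLR2A.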

[6] = read-out: growth arrest and DNA damage 45 (GADD45G), GADD45G (gene 10912); experiment: LTEA_HepaRG_GADD45G: Life Technologies and Expression Analysis (LTEA) Assay for growth arrest and DNA damage 45 (GADD45G) using HepaRG (AID 2283499)
How it was run: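 GADD45G transcript level by qRT-PCR (housekeeping-normalized: ACTB, GAPDH, POLR2A) after 48 h chemical treatment of a single HepaRG lot in serum-free induction medium; eight-point half-log series up to 100 uM in 0.5% DMSO, duplicates, up- or down-regulation scored.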

[7] = read-out: Glutamate-cysteine ligase regulatory (GCLM), GCLM (gene 2730); experiment: LTEA_HepaRG_GCLM: Life Technologies and Expression Analysis (LTEA) Assay for Glutamate-cysteine ligase regulatory (GCLM) using HepaRG (AID 2283500)
How it was run: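 Human liver HepaRG cultures receive test chemicals for 48 hours at up to 100 uM in 0.5% DMSO. GCLM expression is measured by qRT-PCR and analysed for increases or decreases against vehicle.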

[8] = read-out: Glutathione S-transferase M3 (GSTM3), GSTM3 (gene 2947); experiment: LTEA_HepaRG_GSTM3: Life Technologies and Expression Analysis (LTEA) Assay for Glutathione S-transferase M3 (GSTM3) using HepaRG (AID 2283501)
How it was run: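 GSTM3 transcript levels came from Fluidigm TaqMan qRT-PCR normalized to three housekeeping genes, fitted in both directions against DMSO. HepaRG cultures received chemicals for 48 h in serum-free induction medium (0.5% DMSO), 8 half-log concentrations up to 100 uM, duplicate.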

[9] = read-out: Heat shock 70 kDa protein 1 (HSPA1A), gene 3303; experiment: LTEA_HepaRG_HSPA1A: Life Technologies and Expression Analysis (LTEA) Assay for Heat shock 70 kDa protein 1 (HSPA1A) using HepaRG (AID 2283502)
How it was run: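 HSPA1A induction in human HepaRG liver cells is measured after 48 h of chemical treatment (100 uM maximum, 0.5% DMSO vehicle). Expression comes from qRT-PCR normalized to endogenous controls.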

[10] = read-out: Hypoxia-inducible factor 1-alpha (Homo sapiens) (UniProt Q16665); experiment: LTEA_HepaRG_HIF1A: Life Technologies and Expression Analysis (LTEA) Assay for Hypoxia-inducible factor 1 (HIF1A) Trancription factor using HepaRG (AID 2283503)
How it was run: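 HepaRG, 48 h exposure, 8-pt half-log series from 100 uM, 0.5% DMSO vehicle, duplicates. Readout: HIF1A transcript by qRT-PCR (Fluidigm array), housekeeping-normalised. Bidirectional curve fit vs DMSO baseline.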

[11] = read-out: 3-Hydroxy-3-Methylglutaryl-CoA Synthase 2 (HMGCS2), HMGCS2 (gene 3158); experiment: LTEA_HepaRG_HMGCS2: Life Technologies and Expression Analysis (LTEA) Assay for 3-Hydroxy-3-Methylglutaryl-CoA Synthase 2 (HMGCS2) using HepaRG (AID 2283504)
How it was run: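 Readout is HMGCS2 transcript by qRT-PCR, housekeeping-normalised (ACTB/GAPDH/POLR2A) and fitted bidirectionally against 0.5% DMSO. Differentiated HepaRG cells received chemicals 48 h, duplicate wells, eight half-log concentrations topping at 100 uM.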

HGF (gene 3082) = experiment: LTEA_HepaRG_HGF: Life Technologies and Expression Analysis (LTEA) Assay for Hepatocyte Growth Facto (HGF) using HepaRG (AID 2283505)
How it was run: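 HGF transcript was quantified by TaqMan qRT-PCR against three housekeeping genes after 48 h treatment of HepaRG cells. Exposure ran in duplicate over eight half-log steps topping at 100 uM in 0.5% DMSO vehicle.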

[12] = read-out: Insulin Like Growth Factor 1 (IGF1), IGF1 (gene 3479); experiment: LTEA_HepaRG_IGF1: Life Technologies and Expression Analysis (LTEA) Assay for Insulin Like Growth Factor 1 (IGF1) using HepaRG (AID 2283506)
How it was run: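 Using human HepaRG liver cells, IGF1 transcript induction or suppression is measured 48 h after dosing across eight concentrations capped at 100 uM. Values derive from bidirectional concentration-response fitting with DMSO as baseline.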

[13] = read-out: Intercellular Adhesion Molecule 1 (ICAM1), ICAM1 (gene 3383); experiment: LTEA_HepaRG_ICAM1: Life Technologies and Expression Analysis (LTEA) Assay for Intercellular Adhesion Molecule 1 (ICAM1) using HepaRG (AID 2283507)
How it was run: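 ICAM1 transcript levels measured by qRT-PCR, normalized to three housekeeping genes (ACTB, GAPDH, POLR2A), after 48 h chemical exposure of HepaRG cells. Duplicate eight-point half-log series from 100 uM in 0.5% DMSO; gain or loss fitted against vehicle.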

[14] = read-out: Insulin-like growth factor-binding protein 1 (IGFBP1), IGFBP1 (gene 3484); experiment: LTEA_HepaRG_IGFBP1: Life Technologies and Expression Analysis (LTEA) Assay for Insulin-like growth factor-binding protein 1 (IGFBP1) using HepaRG (AID 2283508)
How it was run: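 Read-out is qRT-PCR transcript level normalized to three housekeeping genes, fitted in both directions against 0.5% DMSO. Differentiated HepaRG cells received eight half-log concentrations (top 100 uM) in duplicate for 48 h in serum-free induction medium.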

[15] = read-out: Interleukin 6 (IL6), IL6 (gene 3569); experiment: LTEA_HepaRG_IL6: Life Technologies and Expression Analysis (LTEA) Assay for Interleukin 6 (IL6) using HepaRG (AID 2283509)
How it was run: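 Differentiated human HepaRG cells, plated 48 h then switched to serum-free induction medium, were exposed in duplicate for 48 h to eight half-log concentrations up to 100 uM in 0.5% DMSO. IL6 mRNA measured by qRT-PCR, normalized to ACTB/GAPDH/POLR2A.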

[16] = read-out: Potassium channel subfamily K member 1 (KCNK1), KCNK1 (gene 3775); experiment: LTEA_HepaRG_KCNK1: Life Technologies and Expression Analysis (LTEA) Assay for Potassium channel subfamily K member 1 (KCNK1) using HepaRG (AID 2283511)
How it was run: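 Differentiated human HepaRG cells in serum-free induction medium were exposed in duplicate for 48 h to 8 half-log concentrations up to 100 uM in 0.5% DMSO. KCNK1 mRNA was measured by TaqMan qRT-PCR, normalized to ACTB, GAPDH and POLR2A, and fitted bidirectionally versus DMSO.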

[17] = read-out: Keratin 19 (KRT19), KRT19 (gene 3880); experiment: LTEA_HepaRG_KRT19: Life Technologies and Expression Analysis (LTEA) Assay for Keratin 19 (KRT19) using HepaRG (AID 2283512)
How it was run: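 KRT19 transcript measured by TaqMan qRT-PCR, referenced to three housekeeping genes, after HepaRG cells received test chemicals for 48 h. Eight half-log concentrations, top 100 uM, 0.5% DMSO vehicle; increases and decreases both fitted.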

[18] = read-out: JUN Transcription Factor, JUN (gene 3725); experiment: LTEA_HepaRG_JUN: Life Technologies and Expression Analysis (LTEA) Assay for JUN Transcription Factor using HepaRG (AID 2283513)
How it was run: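 Human HepaRG liver cells receive test chemicals in 0.5% DMSO for 48 h across an eight-point range topping at 100 uM. Expression changes in JUN are scored in both directions against the DMSO vehicle.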

[19] = read-out: Interleukin 6 Receptor (IL6R), IL6R (gene 3570); experiment: LTEA_HepaRG_IL6R: Life Technologies and Expression Analysis (LTEA) Assay for Interleukin 6 Receptor (IL6R) using HepaRG (AID 2283510)
How it was run: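 Concentration-response in human liver HepaRG cells: eight concentrations from 100 uM downward by half-logs, 48 h exposure, 0.5% DMSO vehicle. IL6R mRNA change measured by qRT-PCR and fitted in both directions relative to vehicle.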

Measured: AC50

Chain of Hypoxia-inducible factor 1-alpha (Homo sapiens) (Q16665 whole entry, looked up): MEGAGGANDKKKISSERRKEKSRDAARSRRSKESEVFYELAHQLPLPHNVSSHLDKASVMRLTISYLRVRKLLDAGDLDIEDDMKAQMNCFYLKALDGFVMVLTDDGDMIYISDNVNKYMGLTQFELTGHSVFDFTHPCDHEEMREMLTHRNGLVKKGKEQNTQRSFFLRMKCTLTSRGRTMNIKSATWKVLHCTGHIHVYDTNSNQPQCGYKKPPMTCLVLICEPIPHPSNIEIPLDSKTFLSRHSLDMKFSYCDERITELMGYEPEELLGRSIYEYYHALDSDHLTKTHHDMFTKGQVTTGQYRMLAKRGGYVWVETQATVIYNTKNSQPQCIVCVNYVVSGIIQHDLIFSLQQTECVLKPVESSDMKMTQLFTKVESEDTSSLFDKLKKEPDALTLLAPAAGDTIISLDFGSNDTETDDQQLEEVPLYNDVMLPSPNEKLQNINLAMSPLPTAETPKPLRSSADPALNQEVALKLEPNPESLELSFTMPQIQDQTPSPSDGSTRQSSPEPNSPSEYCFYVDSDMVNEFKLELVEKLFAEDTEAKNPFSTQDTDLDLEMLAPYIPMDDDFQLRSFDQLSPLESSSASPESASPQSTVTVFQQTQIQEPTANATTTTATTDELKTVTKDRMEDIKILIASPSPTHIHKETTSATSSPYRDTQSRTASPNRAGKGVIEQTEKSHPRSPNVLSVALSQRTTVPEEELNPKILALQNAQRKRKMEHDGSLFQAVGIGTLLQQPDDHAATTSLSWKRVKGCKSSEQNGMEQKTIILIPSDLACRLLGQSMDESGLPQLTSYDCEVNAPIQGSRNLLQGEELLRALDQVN

CCCCC(CC)C(=O)OCCOCCOCCOC(=O)C(CC)CCCC (stereo not given)
not listed: [19]
inactive: all other assays above

OC[C@H]1O[C@@H]2O[C@H]3[C@H](O)[C@@H](O)[C@@H](O[C@H]4[C@H](O)[C@@H](O)[C@@H](O[C@H]5[C@H](O)[C@@H](O)[C@@H](O[C@H]6[C@H](O)[C@@H](O)[C@@H](O[C@H]7[C@H](O)[C@@H](O)[C@@H](O[C@H]1[C@H](O)[C@H]2O)O[C@@H]7CO)O[C@@H]6CO)O[C@@H]5CO)O[C@@H]4CO)O[C@@H]3CO
inactive: all assays above

CC(C)C(=O)Nc1ccc([N+](=O)[O-])c(C(F)(F)F)c1
active: [1] 37.9 µM | [2] 41.7 µM | [3] 67.6 µM | [4] 65.8 µM | [6] 85.6 µM | [7] 50 µM | [8] 50 µM | [11] 72.8 µM | HGF (gene 3082) 66.9 µM | [12] 37.8 µM | [13] 87.3 µM | [14] 66.7 µM | [15] 85 µM | [17] 23.5 µM
inactive: [5] | [9] | [19] | [16] | [18]

CCCCCCCCCC
not listed: [19]
inactive: all other assays above

O=S(=O)(O)c1ccc(N=Nc2c(O)ccc3cc(S(=O)(=O)O)ccc23)cc1
not listed: [19]
inactive: all other assays above

CCCCCCCCN(C)C
not listed: [19]
inactive: all other assays above

COS(C)(=O)=O
inactive: all assays above

CC(=O)c1ccccc1
not listed: [3]
inactive: all other assays above

CCCCCCCCCCCCCCO
not listed: [3]
inactive: all other assays above

COc1cc(C(C)C)c2c(c1)S(=O)(=O)N(COc1cc(=O)n3cccc(OCCN4CCCCC4)c3n1)C2=O
active: [1] 21.7 µM | [2] 20.9 µM | [3] 19.6 µM | [4] 20.5 µM | [5] 12.5 µM | [6] 19.1 µM | [9] 19.7 µM | [11] 20 µM | HGF (gene 3082) 12.5 µM | [15] 12.5 µM | [17] 12.5 µM
inactive: [7] | [8] | [10] | [12] | [13] | [14] | [16] | [18]

C=CN1CCCC1=O
inactive: all assays above

O=c1[nH]cnc2c1ncn2[C@H]1CC[C@@H](CO)O1
not listed: [19]
inactive: all other assays above

OCCOCCOCCO
not listed: [19]
inactive: all other assays above
